Screen size: about 360,000 compounds; about 16,000 (4.4%) were called active. Inconclusive results (about 9%) are left out. For the sample, actives were picked, then their nearest neighbours and some compounds at random. Unmarked numbers belong to inactive results. Calls follow the shape of the dose curve; as a rule, active = well fitted inhibition curve with a large enough effect; inconclusive = small, poorly fitted or top-dose-only effect; inactive = no such curve, though single readings can be large or run the other way.
Target: Bromodomain adjacent to zinc finger domain protein 2B (Homo sapiens) (UniProt Q9UIF8)
Assay: qHTS Assay for Inhibitors of BAZ2B; also: nearly all actives have a fitted effect of over 60% in size
Details: AlphaScreen BAZ2B-H3K14Ac peptide displacement; series mostly up to 114 µM; activity change, negative = inhibition: at the top concentration
Outline: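 In this displacement format the biotinylated H3(5-23) peptide acetylated at Lys14 serves as ligand at 50 nM, with BAZ2B at 50 nM in PBS pH 7.4 containing 0.01% Tween-20. Donor and acceptor beads are 10 ug/mL final.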
% is scaled to controls: 0 for no effect and ±100 for the full control effect; potency is read from the fitted curve at half-maximal effect.

Chain of Bromodomain adjacent to zinc finger domain protein 2B (Homo sapiens) (Q9UIF8 whole entry, looked up, the tested form may be a part): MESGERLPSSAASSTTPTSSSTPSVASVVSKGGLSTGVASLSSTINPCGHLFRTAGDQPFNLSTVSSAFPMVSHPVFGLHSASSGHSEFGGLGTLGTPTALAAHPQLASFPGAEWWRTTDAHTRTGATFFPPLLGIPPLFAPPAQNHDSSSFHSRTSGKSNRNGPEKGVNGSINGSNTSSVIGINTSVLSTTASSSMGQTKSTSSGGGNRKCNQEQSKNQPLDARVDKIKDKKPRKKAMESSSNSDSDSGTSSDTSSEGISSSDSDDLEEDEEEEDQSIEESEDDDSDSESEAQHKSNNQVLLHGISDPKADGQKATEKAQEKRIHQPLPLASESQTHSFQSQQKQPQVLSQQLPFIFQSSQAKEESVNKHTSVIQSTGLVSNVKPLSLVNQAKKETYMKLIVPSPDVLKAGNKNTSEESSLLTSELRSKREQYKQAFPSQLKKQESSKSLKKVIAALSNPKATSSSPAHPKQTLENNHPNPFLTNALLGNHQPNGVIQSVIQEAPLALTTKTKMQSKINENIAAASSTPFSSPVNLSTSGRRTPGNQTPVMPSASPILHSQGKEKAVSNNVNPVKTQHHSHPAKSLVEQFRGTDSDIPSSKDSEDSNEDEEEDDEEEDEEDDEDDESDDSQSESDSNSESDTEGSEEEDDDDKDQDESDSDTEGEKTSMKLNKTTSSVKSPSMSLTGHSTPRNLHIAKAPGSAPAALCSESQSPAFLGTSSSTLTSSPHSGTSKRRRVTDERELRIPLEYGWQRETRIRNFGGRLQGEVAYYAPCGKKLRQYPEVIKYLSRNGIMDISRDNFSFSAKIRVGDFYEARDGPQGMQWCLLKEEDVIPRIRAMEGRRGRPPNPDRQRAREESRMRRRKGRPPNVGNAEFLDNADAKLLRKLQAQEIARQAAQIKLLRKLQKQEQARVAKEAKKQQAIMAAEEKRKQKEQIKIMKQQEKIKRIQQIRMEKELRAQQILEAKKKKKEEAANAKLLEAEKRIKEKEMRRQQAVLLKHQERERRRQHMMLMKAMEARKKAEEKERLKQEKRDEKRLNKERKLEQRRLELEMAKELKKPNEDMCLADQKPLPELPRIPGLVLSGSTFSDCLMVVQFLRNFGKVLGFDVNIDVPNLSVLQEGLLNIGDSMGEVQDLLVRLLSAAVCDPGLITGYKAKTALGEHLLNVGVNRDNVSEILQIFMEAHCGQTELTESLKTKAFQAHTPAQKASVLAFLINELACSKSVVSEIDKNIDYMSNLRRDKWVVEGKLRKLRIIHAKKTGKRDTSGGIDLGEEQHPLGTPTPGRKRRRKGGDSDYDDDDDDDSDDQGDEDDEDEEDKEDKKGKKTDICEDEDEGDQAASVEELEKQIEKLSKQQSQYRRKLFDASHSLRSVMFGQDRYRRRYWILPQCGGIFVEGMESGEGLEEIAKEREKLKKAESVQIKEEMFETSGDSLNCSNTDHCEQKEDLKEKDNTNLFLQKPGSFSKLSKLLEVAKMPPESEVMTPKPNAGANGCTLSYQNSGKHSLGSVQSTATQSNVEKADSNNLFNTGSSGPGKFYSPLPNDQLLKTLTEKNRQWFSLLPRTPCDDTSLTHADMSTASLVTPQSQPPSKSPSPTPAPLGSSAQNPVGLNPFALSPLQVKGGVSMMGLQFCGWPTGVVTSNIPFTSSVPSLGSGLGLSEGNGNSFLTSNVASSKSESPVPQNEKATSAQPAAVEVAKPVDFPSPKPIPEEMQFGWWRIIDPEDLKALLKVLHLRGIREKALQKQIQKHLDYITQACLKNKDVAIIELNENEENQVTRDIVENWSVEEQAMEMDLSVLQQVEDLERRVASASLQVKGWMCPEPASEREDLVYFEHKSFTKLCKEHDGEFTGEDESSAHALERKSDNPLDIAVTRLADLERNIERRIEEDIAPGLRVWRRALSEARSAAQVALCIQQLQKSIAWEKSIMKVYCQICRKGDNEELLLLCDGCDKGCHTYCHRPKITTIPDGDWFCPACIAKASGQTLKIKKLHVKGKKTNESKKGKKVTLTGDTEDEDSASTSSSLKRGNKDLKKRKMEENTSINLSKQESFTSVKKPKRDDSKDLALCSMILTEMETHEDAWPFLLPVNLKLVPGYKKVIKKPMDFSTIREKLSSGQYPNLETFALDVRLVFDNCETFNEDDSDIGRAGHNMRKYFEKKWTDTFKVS

SMILES	activity change, negative = inhibition [%]	Potency
C[C@H](NC(=O)c1ccccc1)C(=O)OCC(=O)c1c[nH]c2ccccc12	3.43	–
CCc1ccccc1NC(=O)CSc1nc(C)c(C(=O)Nc2ccccc2)c(-c2ccc(Cl)cc2)c1C#N	0.0077	–
C[n+]1ccc(/C=C/c2c[nH]c3ccccc23)cc1	–	44.7 µM (active)
CNC(=O)C(=O)N/N=C/c1ccccn1	–	39.8 µM (active)
Cc1cccc(N2CCN(C(=O)CCn3c(=O)c4cccn4c4cccnc43)CC2C)c1 (stereo not given)	-36.6	–
O=C(Nc1nc(-c2ccco2)c(-c2ccco2)s1)c1ccco1	–	44.7 µM (active)
CCCN(CCC)C(=O)C1CCCN(c2ncnc3c2nc2n3CCCCC2)C1 (stereo not given)	0.133	–
COc1ccccc1CNC(=O)Cn1nc(C)c2nn(-c3ccc(Cl)cc3)c(C)c2c1=O	5.44	–
COc1ccc(CCN2C(=O)c3oc4cc(C)cc(C)c4c(=O)c3C2c2ccccc2F)cc1OC (stereo not given)	7.46	–
O=C(CSc1nc2c(c(=O)[nH]1)CN(Cc1ccc3c(c1)OCO3)CC2)Nc1cc(F)ccc1F	0.671	–
Cc1cc(C)cc(NC(=O)CSc2oc(-c3ccccc3)nc2S(=O)(=O)c2ccc(Cl)cc2)c1	-13	–
CC(C)c1c(O)nc(SCCOc2ccc(Cl)cc2)[nH]c1=O	-22.7	–
CCOc1ccc(C(=O)c2cn(Cc3ccc(F)cc3)c3ccc(F)cc3c2=O)cc1	-19.7	–
COc1ccc(C(=O)CSc2c(C(C)C)cnc3c2c(=O)n(C)c(=O)n3C)cc1	-7.25	–
CCN1CCC2(CC1)N=C(c1ccc(F)cc1)C(=S)N2C(=O)c1ccc(C)cc1	–	44.7 µM (active)
Cc1ccnc(-n2sc3ccccc3c2=O)n1	–	25.1 µM (active)
O=C(NC1CCCC1)C(=O)c1c[nH]c2ccccc12	-21.7	–
Cc1ccccc1NC(=O)NCc1ccco1	21.7	–
Cn1c(SCc2ccc(F)cc2)nnc1-c1ccncc1	5.73	–
Cc1cccc(C(=O)N2CCc3c([nH]c4ccccc34)C2CC(C)C)n1 (stereo not given)	-38.1	–
CCOc1ccc(CNC(=O)C2CCCN(S(=O)(=O)N(CC)c3ccc(OCC)cc3)C2)cc1 (stereo not given)	-10.5	–
Cc1ccc2cccc(NC(=O)c3ccc(OC(C)C)cc3)c2n1	-7.03	–
CC(C)Cn1c(C2CC(=O)N(c3ccccc3Cl)C2)nc2ccccc21 (stereo not given)	-8.15	–
CC(C)c1ccc(S(=O)(=O)Nc2ccc(O)c(Sc3nc4ccccc4s3)c2)cc1	–	25.1 µM (active)
CC1CCC2(CC1)N=C(c1ccccc1)C(=O)N2CC(=O)Nc1ccc(F)c(Cl)c1 (stereo not given)	-9.91	–

SMILES	activity change, negative = inhibition [%]	Potency
C#CCOCCOCCOCCNc1nc(N2CCN(C(=O)[C@H](Cc3ccc(O)cc3)n3cc(C(N)CC(C)C)nn3)CC2)nc(N2CCN(C(=O)[C@H](CCC(=O)O)n3cc(C(N)[C@H](C)CC)nn3)CC2)n1 (stereo not given in full)	–	70.8 µM (active)
CCc1c(C)nc2cc(-c3cccs3)[nH]n2c1=O	2.81	–
Cc1csc2nc(COC(=O)c3ccccc3NC(=O)c3ccccc3Cl)cc(=O)n12	-0.509	–
CC1CCN(S(=O)(=O)c2nnc(NC(=O)COc3ccccc3F)s2)CC1	0.509	–
Cc1cc(Cl)ccc1NC(=O)Cc1ccc(NC(=O)N2CCCCc3ccccc32)cc1	-8.91	–
Cc1ccc(CNC(=O)CSc2c3c(nc4cc(Cl)ccc24)CCCC3)cc1	-0.494	–
COc1cc([N+](=O)[O-])ccc1NC(=O)CN1CCCC1	-7.99	–
Cc1cc(C)c(NC(=O)CN2C(=O)c3cccnc3Oc3ccc(Cl)cc32)c(C)c1	0.446	–
COc1ccc(NC(=S)NCC2CCN(c3ccc(OC)cc3)C2)cc1 (stereo not given)	–	31.6 µM (active)
COc1ccc(Cn2c(=O)n(-c3ccccc3C)c(=O)c3c4c(sc32)CN(C(C)=O)CC4)cc1	-6.59	–
CCc1nn(CC(=O)N2CCN(c3ccc(Cl)cc3)CC2)c(=O)c2cc3occc3n12	-29.9	–
CC(C)(C)c1ccc(OCC(=O)N2CCC(c3nc4ccccc4s3)CC2)cc1	-19.1	–
CCNS(=O)(=O)c1cc(-c2nnc(Nc3cccc(C(F)(F)F)c3)c3ccccc23)ccc1C	-3.61	–
CC(=O)Nc1cccc(-c2csc(Nc3cccc(C)n3)n2)c1	-4.54	–
S=C(NCCc1ccccc1)NCc1ccccc1Cl	3.82	–
Cc1ccc(Nc2nc(N3CCOCC3)nc(N3CCOCC3)n2)cc1Cl	-13.2	–
CC1=C(c2ccc(C)cc2)S(=O)(=O)NC1=NCCCN1CCN(c2cc(C)ccc2C)CC1	-24.4	–
Cc1ccc(S(=O)(=O)C(C#N)c2nc3ccccc3nc2N2CCCC2)cc1C (stereo not given)	–	79.4 µM (active)
O=C(NCc1ccccc1Cl)C1=Cc2cc(Br)ccc2OC1	39.3	–
COc1ccc(-c2cn3c(n2)sc2cc(C(=O)Nc4ccc(F)cc4)ccc23)cc1	1.57	–
CCN(CC)C(=O)CSc1nc2cc3c(cc2c(=O)n1CCCC(=O)NCc1ccc2c(c1)OCO2)OCO3	-18.3	–
Cc1nc2c(c(=O)n1Cc1ccco1)c1nc3ccccc3nc1n2Cc1ccccc1	–	56.2 µM (active)
Cc1ccccc1NC(=O)Cn1c(=O)n(CC2CCC(C(=O)NCCc3ccccc3)CC2)c(=O)c2ccccc21 (stereo not given)	-1.6	–
CCC(=O)N1CCc2cc(Br)cc(S(=O)(=O)CCC(=O)NCCc3ccc(OC)c(OC)c3)c21	27	–
COc1ccc2c(c1)c(N1CCCC1=O)c(C(=O)Nc1ccc(OC)c(Cl)c1)n2C	-34.8	–
